Our source for the binding signal values is paper PMC7862700, “An all-to-all approach to the identification of sequence-specific readers for epigenetic DNA modifications on cytosine”.

Experiment in all cases: DAPPL (digital affinity profiling via proximity ligation, sequencing); 10 mM Tris-HCl pH 7.5, 50 mM NaCl, 1 mM DTT, 4% glycerol, room temperature, 30 min; GST-TFs on glutathione beads, 16-mer random dsDNA library, 0.1% formaldehyde crosslink after washing; high values mean tight binding
Conditions in all cases: protein: recombinant; tags: N-terminal GST; dsDNA, one strand shown

For one experiment, the target named is T1, FLI1 (Homo sapiens, UniProt Q01543 1-452).
T1 sequence: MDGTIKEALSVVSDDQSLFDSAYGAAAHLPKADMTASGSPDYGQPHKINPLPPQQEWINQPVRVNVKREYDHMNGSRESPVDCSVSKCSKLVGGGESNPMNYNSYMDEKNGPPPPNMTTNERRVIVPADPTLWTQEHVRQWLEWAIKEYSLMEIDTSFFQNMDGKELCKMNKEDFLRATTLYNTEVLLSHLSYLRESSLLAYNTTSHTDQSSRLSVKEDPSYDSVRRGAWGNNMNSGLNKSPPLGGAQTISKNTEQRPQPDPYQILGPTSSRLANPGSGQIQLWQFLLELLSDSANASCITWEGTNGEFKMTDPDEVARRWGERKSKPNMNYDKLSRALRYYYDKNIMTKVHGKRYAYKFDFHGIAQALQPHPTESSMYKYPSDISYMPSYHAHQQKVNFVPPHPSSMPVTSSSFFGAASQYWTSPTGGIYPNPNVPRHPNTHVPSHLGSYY
The method in brief:
(§1)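 Sequencing on an Illumina NextSeq500 followed washing, crosslinking with 0.1% formaldehyde, proximity ligation (BsaI/T4 ligase, 1 h, 37 °C) and PCR amplification of pools that had been incubated for 30 min at room temperature with 200 nmole of a random double-stranded 16-mer DNA library in Tris/NaCl/DTT/glycerol buffer. Each pool held DNA-barcoded human transcription factors, expressed in yeast as GST fusions and captured on glutathione beads, plus a tag-only sample. Binding signal is a hexamer's read frequency for a factor divided by its frequency in the tag-only sample.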

Another experiment concerns the target T2, ELK1 (Homo sapiens, UniProt P19419 1-428).
T2 sequence: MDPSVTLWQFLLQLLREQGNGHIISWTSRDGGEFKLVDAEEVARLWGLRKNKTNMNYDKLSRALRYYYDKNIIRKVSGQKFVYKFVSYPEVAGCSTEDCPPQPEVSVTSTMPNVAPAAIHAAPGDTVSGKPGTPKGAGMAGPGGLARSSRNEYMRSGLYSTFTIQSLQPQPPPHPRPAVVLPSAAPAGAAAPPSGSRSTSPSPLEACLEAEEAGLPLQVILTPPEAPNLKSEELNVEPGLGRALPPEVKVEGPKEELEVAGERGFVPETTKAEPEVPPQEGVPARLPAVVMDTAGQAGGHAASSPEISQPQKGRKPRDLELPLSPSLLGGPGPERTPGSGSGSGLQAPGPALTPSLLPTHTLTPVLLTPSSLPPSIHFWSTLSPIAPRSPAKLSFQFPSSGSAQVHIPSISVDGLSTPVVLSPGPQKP
The method in brief:
as §1

The target in the next experiment is T3, GABPA (Homo sapiens, UniProt Q06546 1-454).
T3 sequence: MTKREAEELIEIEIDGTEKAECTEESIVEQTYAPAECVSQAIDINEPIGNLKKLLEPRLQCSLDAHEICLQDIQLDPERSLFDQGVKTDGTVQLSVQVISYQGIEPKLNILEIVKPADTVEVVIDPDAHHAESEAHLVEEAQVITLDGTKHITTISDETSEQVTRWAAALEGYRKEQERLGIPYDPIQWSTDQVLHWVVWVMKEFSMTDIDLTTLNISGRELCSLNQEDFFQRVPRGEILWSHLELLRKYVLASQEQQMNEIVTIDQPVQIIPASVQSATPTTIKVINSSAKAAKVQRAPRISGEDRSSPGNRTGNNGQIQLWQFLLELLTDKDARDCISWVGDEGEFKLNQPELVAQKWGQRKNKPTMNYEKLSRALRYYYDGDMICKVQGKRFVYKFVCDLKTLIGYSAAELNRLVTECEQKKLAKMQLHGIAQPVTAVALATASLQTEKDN
An outline of the steps:
as §1

Another experiment deals with T4, ERG (Homo sapiens, UniProt P11308 1-479).
T4 sequence: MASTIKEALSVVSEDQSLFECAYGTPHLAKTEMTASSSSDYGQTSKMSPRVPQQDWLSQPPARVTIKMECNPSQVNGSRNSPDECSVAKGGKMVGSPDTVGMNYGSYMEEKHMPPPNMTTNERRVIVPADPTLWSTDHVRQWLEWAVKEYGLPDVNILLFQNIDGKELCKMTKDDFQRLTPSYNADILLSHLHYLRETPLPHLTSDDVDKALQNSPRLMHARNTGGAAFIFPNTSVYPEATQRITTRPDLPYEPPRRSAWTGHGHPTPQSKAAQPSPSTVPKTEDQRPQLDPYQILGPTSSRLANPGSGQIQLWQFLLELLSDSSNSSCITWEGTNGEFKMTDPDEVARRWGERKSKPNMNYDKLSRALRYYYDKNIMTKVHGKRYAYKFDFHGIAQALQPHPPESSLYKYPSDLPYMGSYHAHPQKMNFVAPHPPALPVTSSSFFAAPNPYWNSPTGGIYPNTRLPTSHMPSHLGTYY
The method in brief:
as §1

The next experiment concerns the target ELF1 (Homo sapiens, UniProt P32519 1-619). An outline of the steps: as §1
The next experiment addresses T5, EHF (Homo sapiens, UniProt Q9NZC4 1-300).
T5 sequence: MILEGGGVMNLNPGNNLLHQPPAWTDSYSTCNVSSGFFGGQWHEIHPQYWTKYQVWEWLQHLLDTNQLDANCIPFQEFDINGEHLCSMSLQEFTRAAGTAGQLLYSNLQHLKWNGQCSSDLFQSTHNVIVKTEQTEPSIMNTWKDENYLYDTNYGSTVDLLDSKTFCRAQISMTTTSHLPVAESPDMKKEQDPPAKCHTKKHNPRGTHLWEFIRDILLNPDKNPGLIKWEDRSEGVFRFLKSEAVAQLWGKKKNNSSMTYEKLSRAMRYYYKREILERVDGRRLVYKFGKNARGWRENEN
The method in brief:
as §1

For another experiment, the target named is SPI1 (Homo sapiens, UniProt P17947 1-270). The method in brief:
as §1

In another experiment the target is SPIB (Homo sapiens, UniProt Q01892 1-262). The method in brief:
as §1

A further experiment addresses T6, ELK3 (Homo sapiens, UniProt P41970 1-407).
T6 sequence: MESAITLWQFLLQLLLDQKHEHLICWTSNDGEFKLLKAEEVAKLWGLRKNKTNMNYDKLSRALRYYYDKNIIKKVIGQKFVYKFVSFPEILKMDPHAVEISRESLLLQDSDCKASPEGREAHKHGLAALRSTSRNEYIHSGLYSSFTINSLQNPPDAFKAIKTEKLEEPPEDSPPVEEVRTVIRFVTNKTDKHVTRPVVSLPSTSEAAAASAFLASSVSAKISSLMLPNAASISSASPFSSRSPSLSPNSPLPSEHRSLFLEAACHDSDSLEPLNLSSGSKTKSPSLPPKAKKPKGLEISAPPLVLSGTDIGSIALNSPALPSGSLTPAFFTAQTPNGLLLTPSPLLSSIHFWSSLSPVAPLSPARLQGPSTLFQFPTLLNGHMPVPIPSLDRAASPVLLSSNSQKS
An outline of the steps: as §1

The target of another experiment is T7, FEV (Homo sapiens, UniProt Q99581 1-238).
T7 sequence: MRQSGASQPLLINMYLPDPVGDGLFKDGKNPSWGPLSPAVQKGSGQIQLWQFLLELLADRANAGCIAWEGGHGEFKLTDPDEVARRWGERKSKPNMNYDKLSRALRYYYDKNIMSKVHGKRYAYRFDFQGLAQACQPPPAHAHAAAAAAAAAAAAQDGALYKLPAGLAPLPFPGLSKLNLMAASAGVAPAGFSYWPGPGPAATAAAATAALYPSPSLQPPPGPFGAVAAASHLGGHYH
An outline of the steps:
as §1

The next experiment has as its target ETV5 (Homo sapiens, UniProt P41161 1-510). An outline of the steps: as §1
For the next experiment, the target named is T8, SPIC (Homo sapiens, UniProt Q8N5J4 1-248).
T8 sequence: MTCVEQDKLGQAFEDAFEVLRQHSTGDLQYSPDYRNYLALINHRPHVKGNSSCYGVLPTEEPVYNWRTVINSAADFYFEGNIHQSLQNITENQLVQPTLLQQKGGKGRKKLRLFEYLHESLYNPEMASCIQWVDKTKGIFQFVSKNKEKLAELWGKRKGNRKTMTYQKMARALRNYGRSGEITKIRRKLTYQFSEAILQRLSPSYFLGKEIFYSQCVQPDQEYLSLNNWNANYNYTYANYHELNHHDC
The method in brief: as §1

The target of a further experiment is ELF4 (Homo sapiens, UniProt Q99607 1-663). An outline of the steps:
as §1

The next experiment deals with T9, ELK4 (Homo sapiens, UniProt P28324-2 1-405).
T9 sequence: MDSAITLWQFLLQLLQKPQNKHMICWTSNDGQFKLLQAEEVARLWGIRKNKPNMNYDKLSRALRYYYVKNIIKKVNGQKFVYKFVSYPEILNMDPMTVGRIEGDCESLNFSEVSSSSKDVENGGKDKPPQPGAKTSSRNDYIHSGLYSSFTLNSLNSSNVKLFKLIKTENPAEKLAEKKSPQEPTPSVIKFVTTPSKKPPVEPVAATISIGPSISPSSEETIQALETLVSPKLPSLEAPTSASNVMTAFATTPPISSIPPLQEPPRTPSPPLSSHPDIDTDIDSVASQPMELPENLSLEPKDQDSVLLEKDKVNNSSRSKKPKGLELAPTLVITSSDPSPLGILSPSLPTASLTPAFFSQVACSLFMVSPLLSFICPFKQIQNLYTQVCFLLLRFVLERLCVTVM
The method in brief: as §1

In the next experiment the target is T10, ETV2 (Homo sapiens, UniProt O00321 1-342).
T10 sequence: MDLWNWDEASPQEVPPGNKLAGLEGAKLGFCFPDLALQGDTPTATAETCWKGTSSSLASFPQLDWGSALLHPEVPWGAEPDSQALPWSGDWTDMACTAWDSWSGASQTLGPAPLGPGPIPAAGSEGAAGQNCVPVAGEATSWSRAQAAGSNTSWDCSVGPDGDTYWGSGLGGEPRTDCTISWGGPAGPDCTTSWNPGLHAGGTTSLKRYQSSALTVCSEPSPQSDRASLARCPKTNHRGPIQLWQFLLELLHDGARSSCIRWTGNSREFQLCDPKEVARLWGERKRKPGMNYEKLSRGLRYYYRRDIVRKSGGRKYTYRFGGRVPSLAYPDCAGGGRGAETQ
An outline of the steps:
as §1

Another experiment deals with T11, ELF3 (Homo sapiens, UniProt P78545 1-371).
T11 sequence: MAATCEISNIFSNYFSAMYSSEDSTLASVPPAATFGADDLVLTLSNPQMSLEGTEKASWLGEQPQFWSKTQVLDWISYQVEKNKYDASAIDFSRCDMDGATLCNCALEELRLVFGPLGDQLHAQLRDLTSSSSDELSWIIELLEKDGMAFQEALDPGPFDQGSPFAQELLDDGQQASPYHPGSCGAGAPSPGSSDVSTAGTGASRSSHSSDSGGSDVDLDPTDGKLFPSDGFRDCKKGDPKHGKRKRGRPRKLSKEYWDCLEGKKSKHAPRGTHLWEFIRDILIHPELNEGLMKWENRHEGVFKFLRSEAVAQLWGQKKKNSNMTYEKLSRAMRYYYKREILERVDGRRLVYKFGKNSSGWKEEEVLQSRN
An outline of the steps: as §1

The next experiment concerns the target ETV1 (Homo sapiens, UniProt P50549 1-477). The method in brief: as §1

Sequence of ELF1 (P32519 whole entry): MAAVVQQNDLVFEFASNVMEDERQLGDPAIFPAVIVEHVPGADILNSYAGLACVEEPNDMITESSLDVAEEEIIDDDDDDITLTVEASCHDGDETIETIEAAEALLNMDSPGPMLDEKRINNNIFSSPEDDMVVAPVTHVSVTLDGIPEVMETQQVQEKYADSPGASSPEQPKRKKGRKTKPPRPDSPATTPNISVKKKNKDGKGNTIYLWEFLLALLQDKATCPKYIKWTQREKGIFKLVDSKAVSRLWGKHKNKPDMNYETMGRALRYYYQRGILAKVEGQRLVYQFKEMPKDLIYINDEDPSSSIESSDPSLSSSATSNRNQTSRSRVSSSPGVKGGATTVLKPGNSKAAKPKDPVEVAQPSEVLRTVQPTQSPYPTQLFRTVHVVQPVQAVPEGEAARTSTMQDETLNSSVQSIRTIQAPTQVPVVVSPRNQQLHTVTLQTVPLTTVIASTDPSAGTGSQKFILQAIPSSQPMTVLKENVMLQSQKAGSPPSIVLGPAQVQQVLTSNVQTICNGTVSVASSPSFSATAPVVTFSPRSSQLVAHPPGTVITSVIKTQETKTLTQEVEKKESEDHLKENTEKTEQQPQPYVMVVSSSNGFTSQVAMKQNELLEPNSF
Sequence of ELF4 (Q99607 whole entry): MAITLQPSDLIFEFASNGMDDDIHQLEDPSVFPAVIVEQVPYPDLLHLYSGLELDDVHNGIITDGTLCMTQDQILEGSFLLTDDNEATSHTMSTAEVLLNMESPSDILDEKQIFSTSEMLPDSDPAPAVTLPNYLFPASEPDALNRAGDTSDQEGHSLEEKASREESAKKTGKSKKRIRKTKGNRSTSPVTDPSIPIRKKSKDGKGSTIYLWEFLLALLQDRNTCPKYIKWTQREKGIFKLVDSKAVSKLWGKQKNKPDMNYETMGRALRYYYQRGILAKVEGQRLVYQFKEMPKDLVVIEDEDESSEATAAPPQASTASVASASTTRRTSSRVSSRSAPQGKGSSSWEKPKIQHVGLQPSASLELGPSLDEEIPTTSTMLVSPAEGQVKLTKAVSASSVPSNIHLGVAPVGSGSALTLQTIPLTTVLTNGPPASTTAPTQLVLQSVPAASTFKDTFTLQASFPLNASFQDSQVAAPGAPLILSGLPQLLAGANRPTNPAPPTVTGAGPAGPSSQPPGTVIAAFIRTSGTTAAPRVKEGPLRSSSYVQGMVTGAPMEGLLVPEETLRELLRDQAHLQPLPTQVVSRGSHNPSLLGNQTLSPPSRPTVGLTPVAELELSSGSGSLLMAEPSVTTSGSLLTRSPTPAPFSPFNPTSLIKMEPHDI
Sequence of ETV5 (P41161 whole entry): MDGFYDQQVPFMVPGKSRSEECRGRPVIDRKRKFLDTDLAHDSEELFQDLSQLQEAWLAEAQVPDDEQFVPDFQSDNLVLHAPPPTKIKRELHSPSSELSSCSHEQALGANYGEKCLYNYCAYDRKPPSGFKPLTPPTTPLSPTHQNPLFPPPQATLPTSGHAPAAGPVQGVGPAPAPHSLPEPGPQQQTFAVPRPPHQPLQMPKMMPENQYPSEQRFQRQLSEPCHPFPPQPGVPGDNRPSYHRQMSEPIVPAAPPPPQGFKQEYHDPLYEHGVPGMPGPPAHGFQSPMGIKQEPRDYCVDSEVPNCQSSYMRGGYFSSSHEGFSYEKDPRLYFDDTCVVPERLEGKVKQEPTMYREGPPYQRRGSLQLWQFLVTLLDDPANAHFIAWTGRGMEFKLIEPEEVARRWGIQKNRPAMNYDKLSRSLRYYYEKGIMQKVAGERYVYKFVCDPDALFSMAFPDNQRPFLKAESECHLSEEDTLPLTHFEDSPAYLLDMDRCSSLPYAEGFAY
Sequence of ETV1 (P50549 whole entry): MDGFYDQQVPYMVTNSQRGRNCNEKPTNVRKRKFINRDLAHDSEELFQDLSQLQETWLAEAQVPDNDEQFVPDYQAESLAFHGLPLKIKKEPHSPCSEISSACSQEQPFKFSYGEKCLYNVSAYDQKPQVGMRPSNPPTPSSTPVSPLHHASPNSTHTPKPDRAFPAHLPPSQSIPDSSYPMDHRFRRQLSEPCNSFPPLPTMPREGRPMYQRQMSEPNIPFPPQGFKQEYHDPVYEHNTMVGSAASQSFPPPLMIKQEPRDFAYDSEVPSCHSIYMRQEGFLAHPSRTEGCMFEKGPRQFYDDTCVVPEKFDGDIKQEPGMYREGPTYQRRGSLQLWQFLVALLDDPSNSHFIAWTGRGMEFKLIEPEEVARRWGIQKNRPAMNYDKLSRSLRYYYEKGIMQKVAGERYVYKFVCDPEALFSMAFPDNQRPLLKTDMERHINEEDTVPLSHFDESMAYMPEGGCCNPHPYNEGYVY
Sequence of SPIB (Q01892 whole entry): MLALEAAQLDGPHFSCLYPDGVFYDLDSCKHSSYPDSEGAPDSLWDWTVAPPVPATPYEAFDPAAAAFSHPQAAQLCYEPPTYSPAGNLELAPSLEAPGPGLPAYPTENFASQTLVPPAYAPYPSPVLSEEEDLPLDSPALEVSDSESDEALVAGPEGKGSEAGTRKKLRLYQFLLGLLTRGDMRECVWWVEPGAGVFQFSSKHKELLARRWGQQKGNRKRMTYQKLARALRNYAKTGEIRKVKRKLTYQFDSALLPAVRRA

Consider TCCGGG, for which the binding signal is 1.54 fold enrichment (6-mer frequency, TF over GST control) with FLI1; 1.55 fold enrichment (6-mer frequency, TF over GST control) with ELK1; 1.35 fold enrichment (6-mer frequency, TF over GST control) with GABPA; 1.56 fold enrichment (6-mer frequency, TF over GST control) in the experiment with ERG; 1.48 fold enrichment (6-mer frequency, TF over GST control) with ELF1; 1.48 fold enrichment (6-mer frequency, TF over GST control) with EHF. Besides, the binding signal is 1.4 fold enrichment (6-mer frequency, TF over GST control) with SPI1; 1.65 fold enrichment (6-mer frequency, TF over GST control) in the experiment with SPIB; 1.46 fold enrichment (6-mer frequency, TF over GST control) with ELK3; 1.36 fold enrichment (6-mer frequency, TF over GST control) with FEV; 1.69 fold enrichment (6-mer frequency, TF over GST control) in the experiment with ETV5; 1.63 fold enrichment (6-mer frequency, TF over GST control) with SPIC. In addition, the binding signal is 1.41 fold enrichment (6-mer frequency, TF over GST control) with ELF4; 1.37 fold enrichment (6-mer frequency, TF over GST control) with ELK4; 1.5 fold enrichment (6-mer frequency, TF over GST control) with ETV2; 1.41 fold enrichment (6-mer frequency, TF over GST control) in the experiment with ELF3; 1.59 fold enrichment (6-mer frequency, TF over GST control) with ETV1.
